# Measured values published in PubChem BioAssay (NCATS).
# Values joined by “and” are separate entries in the source; they are usually repeats but may differ in a detail not shown here. Equal values may be shown once. Records with an inconclusive call do not appear. Unmarked numbers belong to inactive results. Active and inactive are the calls of the source. Calls follow the shape of the dose curve; as a rule, active = well fitted curve in the direction sought with a large enough effect; inconclusive = small, poorly fitted or top-dose-only effect, or another doubt; inactive = no such curve, though single readings can be large; an effect the other way counts as inactive or inconclusive.
# Assays:
# [1] = Viability qHTS for spleen associated tyrosine kinase inhibitor (SYKi) naive MV4-11 cells (AID 1963823); also: nearly all actives have a fitted effect of over 40% in size
# Method in brief: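 qHTS, SYK inhibitor-naive MV4-11; 500 cells/well; 72 hr compound exposure, 37 C; CellTiter-Glo added, 10 min RT; luminescence read.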
# [2] = Viability qHTS for spleen associated tyrosine kinase inhibitor (SYKi) drug resistant MV4-11 cells (AID 1963824); also: nearly all actives have a fitted effect of over 35% in size
# Method in brief: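 CellTiter-Glo luminescence, read 10 min after reagent addition, reports viability after a 72 hr compound exposure. Cells are an MV4-11 line made resistant to SYK inhibition, seeded at 500 per well onto compound-containing plates.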
# [3] = Quantitative highthroughput screen to assess conditional lethalithy of NOMO1 cells grown in RPMI1640 with untreated serum (RPMI+s) (AID 1963876); also: nearly all actives have a fitted effect of over 35% in size;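 as to Viability: 100% = DMSO wells and 0% = empty wells without cells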
# Method in brief: (§1)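 Each medium arm—HPLM with 10% dialyzed FBS, or RPMI1640 with 5 mM glucose and 10% untreated or dialyzed FBS—was screened against an 11-point, 3-fold compound titration for 48 h at 37 °C, with CellTiter-Glo luminescence as endpoint.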
# [4] = Quantitative highthroughput screen to assess conditional lethalithy of NOMO1 cells grown in RPMI1640 with dialyzed fetal bovine serum (RPMI+ds) (AID 1963877); also: nearly all actives have a fitted effect of over 30% in size;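 as to Viability: series mostly up to about 46 µM; 100% = DMSO control wells and 0% = empty wells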
# Method in brief: as §1
# [5] = Quantitative highthroughput screen to assess conditional lethalithy of NOMO1 cells grown in Human Plasma-Like Medium with dialyzed fetal bovine serum (HPLM+ds) (AID 1963878); also: nearly all actives have a fitted effect of over 35% in size;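 as to Viability: 100% = DMSO wells and 0% = empty wells on each plate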
# Method in brief: as §1
# [6] = Quantitative highthroughput screen to assess conditional lethalithy of P12 Ichikawa cells grown in RPMI1640 with untreated serum (RPMI+s) (AID 1963881); settings: Potency: viability; also: nearly all actives have a fitted effect of over 35% in size;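 as to Viability: series mostly up to about 46 µM; 100% = DMSO wells and 0% = empty wells without cells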
# Method in brief: as §1
# [7] = Quantitative highthroughput screen to assess conditional lethalithy of SEM cells grown in Human Plasma-Like Medium with dialyzed fetal bovine serum (HPLM+ds) (AID 1963882); also: nearly all actives have a fitted effect of over 35% in size; as to Viability: series mostly up to about 46 µM
# Method in brief: as §1
# [8] = Quantitative highthroughput screen to assess conditional lethalithy of SEM cells grown in RPMI1640 with unreated serum (RPMI+s) (AID 1963883); also: nearly all actives have a fitted effect of over 35% in size;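 as to Viability: 100% = DMSO wells and 0% = empty wells without cells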
# Method in brief: as §1
# [9] = Quantitative highthroughput screen to assess conditional lethalithy of SEM cells grown in RPMI1640 with dialyzed fetal bovine serum (RPMI+ds) (AID 1963884); also: nearly all actives have a fitted effect of over 35% in size;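 as to Viability: series mostly up to about 46 µM; 100% = DMSO control wells and 0% = empty wells without cells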
# Method in brief: as §1
# [10] = Cellular viability qHTS for adrenocortical cancer (ACC) cell line SW-13 (AID 1963989); settings: SW-13 ACC cells viability, CellTiter-Glo, 48 h; activity (max response): active compounds read low; also: nearly all actives have a fitted effect of over 65% in size;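 as to activity (max response): cells grown in serum-free medium with ITS supplement; % is scaled to controls: 0 for no effect and ±100 for the full control effect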
# Method in brief: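 Viability was read as CellTiter-Glo luminescence after 48 h compound treatment (up to 46 uM final) of SW-13 cells grown serum-free; titration curves were fit with a four-parameter logistic model to give IC50 and efficacy.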
# [11] = Cellular viability qHTS for adrenocortical cancer (ACC) cell line NCI-H295R (AID 1963990); also: nearly all actives have a fitted effect of over 60% in size
# Method in brief: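 CellTiter-Glo ATP luminescence, read 48 h after compound addition, measured viability of NCI-H295R adrenocortical cells grown serum-free with ITS. Final concentrations spanned up to 46 uM. Data normalized to DMSO and doxorubicin, fitted for IC50 and maximal response.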
# [12] = Quantitative highthroughput screen to assess conditional lethalithy of P12 Ichikawa cells grown in RPMI1640 with dialyzed fetal bovine serum (RPMI+ds) (AID 1963880); settings: Potency: P12-Ichikawa viability; also: nearly all actives have a fitted effect of over 35% in size;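 as to Viability: 100% = DMSO wells and 0% = empty wells on each plate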
# Method in brief: as §1
# [13] = Quantitative highthroughput screen to assess conditional lethalithy of P12 Ichikawa cells grown in Human Plasma-Like Medium with dialyzed fetal bovine serum (HPLM+ds) (AID 1963879); settings: Potency: viability; also: nearly all actives have a fitted effect of over 35% in size; as to Viability: series mostly up to about 46 µM
# Method in brief: as §1
# Potency is read from the fitted curve at half-maximal effect.
Structure (SMILES),Potency [1],Potency [2],Potency [3],Potency [4],Potency [5],Potency [6],Potency [7],Potency [8],Potency [9],Potency [10],Potency [11],Potency [12],activity (max response) [10],Potency [13]
CN(C)c1ccc(C(=O)NCCCCCCC(=O)NO)cc1,0.833 µM (active),0.742 µM (active),2.96 µM (active),2.35 µM (active),2.64 µM (active),1.48 µM (active),1.32 µM (active),1.32 µM (active),1.18 µM (active),4.47 µM (active),1.41 µM (active),–,–,–
COC(=O)C1C2CC3c4[nH]c5cc(OC)ccc5c4CCN3CC2CC(OC(=O)c2cc(OC)c(OC)c(OC)c2)C1OC (stereo unspecified),16.6 µM (active),11.8 µM (active),inactive,inactive,inactive,inactive,inactive,inactive,inactive,–,–,inactive,-10.6%,–
COc1ccc2cc(-c3nc(-c4ccc(S(C)=O)cc4)[nH]c3-c3ccncc3)ccc2c1 (stereo unspecified),9.34 µM (active) and 11.6 µM (active),9.34 µM (active) and 13 µM (active),inactive,inactive,inactive,–,inactive,inactive,inactive,–,28.2 µM (active),–,–,inactive
Cn1cnc([N+](=O)[O-])c1Sc1ncnc2nc[nH]c12,5.9 µM (active),2.15 µM (active) and 2.35 µM (active),6.62 µM (active),5.26 µM (active),2.64 µM (active),–,–,–,–,5.01 µM (active) and 9.2 µM (active) and 7.94 µM (active),3.98 µM (active) and 8.2 µM (active) and 5.62 µM (active),5.9 µM (active),–,–
CC(C)Oc1cc(Nc2nc(N[C@@H](C)c3ccc(F)cn3)ncc2Cl)[nH]n1,0.058 µM (active),372 nM (active) and 46.1 nM (active),0.935 µM (active),0.833 µM (active),inactive,–,–,0.526 µM (active),0.332 µM (active),–,inactive,–,-7.04%,0.833 µM (active)
Cc1cc(Nc2ncc(Cl)c(Nc3ccccc3S(=O)(=O)C(C)C)n2)c(OC(C)C)cc1C1CCNCC1,2.59 µM (active),2.31 µM (active) and 2.35 µM (active),18.6 µM (active),18.6 µM (active),13.2 µM (active),26.3 µM (active),14.8 µM (active),–,16.6 µM (active),15.8 µM (active),2.24 µM (active),23.4 µM (active),–,–
COc1cc2nc(N3CCCN(C)CC3)nc(NC3CCN(Cc4ccccc4)CC3)c2cc1OC,2.35 µM (active),2.35 µM (active),8.33 µM (active),5.26 µM (active),5.26 µM (active),13.2 µM (active),5.26 µM (active),11.8 µM (active),–,5.62 µM (active),8.91 µM (active),11.8 µM (active),–,–
COc1ccc(COc2cc3oc(=O)c4cc(C(C)O)ccc4c3cc2OC)cc1 (stereo unspecified),inactive,8.2 µM (active) and 4.68 µM (active),inactive,inactive,inactive,18.7 µM (active),18.7 µM (active),–,–,–,inactive,inactive,–,–
COc1ccc2c(OCc3nnc4ccc(-c5ccccc5)nn34)ccnc2c1,inactive,inactive,inactive,inactive,inactive,inactive,–,11.8 µM (active),18.7 µM (active),–,–,–,-4.03%,–
N#CC1(c2ccc(NC(=O)c3cccnc3NCc3ccncc3)cc2)CCCC1,2.31 µM (active),5.17 µM (active),inactive,inactive,inactive,inactive,inactive,inactive,1.66 µM (active),–,inactive,inactive,-5.11%,–
CN[C@@H](C)C(=O)N[C@H]1CN(C(=O)CC(C)C)CC[C@H]2CC[C@@H](C(=O)NC(c3ccccc3)c3ccccc3)N2C1=O,inactive,5.8 µM (active) and 2.35 µM (active),1.32 µM (active),2.64 µM (active),1.05 µM (active),8.33 µM (active),–,–,–,–,inactive,–,-12.1%,8.33 µM (active)
CN1CCN(c2ccc(C(=O)Nc3n[nH]c4ccc(Cc5cc(F)cc(F)c5)cc34)c(NC3CCOCC3)c2)CC1,209 nM (active) and 164 nM (active),326 nM (active) and 372 nM (active) and 411 nM (active),26.3 µM (active),20.9 µM (active),–,23.4 µM (active),4.17 µM (active),5.24 µM (active),3.71 µM (active),3.16 µM (active),7.08 µM (active),18.6 µM (active),–,23.4 µM (active)
CC1(C)O[C@H]2CC(=O)OC[C@]23[C@H]2CC[C@@]4(C)[C@H](c5ccoc5)OC(=O)[C@H]5O[C@]54[C@]2(C)C(=O)C[C@@H]13,inactive,inactive,inactive,inactive,–,inactive,inactive,inactive,inactive,–,–,inactive,7.85%,inactive
CCOC(=O)C(C)Oc1cccc2c(=O)n(CC(=O)Nc3ccc4c(c3)OCCO4)ccc12 (stereo unspecified),1.48 µM (active),0.934 µM (active),inactive,inactive,–,inactive,inactive,inactive,inactive,–,inactive,inactive,14.3%,inactive
